# Source: the supplement of paper PMC10037445
# Whole data set: some 2,900 compounds, median “IRF Lucia reporter activity, fold change vs agonist alone” near 0.9, cut for the highest 2% near 2.8. For the sample, the highest values were picked, then their nearest neighbours and some compounds at random.
# Legend:
# RAW-Dual [1] = assay: IRF Lucia reporter activity, fold change vs agonist alone; cytotoxicity flag (confluency mask): not cytotoxic; higher = enhanced IRF activity
# Procedure, shortened: (§1)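 After 50 nL of library stock was delivered by pin tool to RAW-Dual macrophages (50,000 cells/well, DMEM, 384-well plates), a PRR agonist was added 1 h later and the plates were kept at 37 °C, 5% CO2. Twenty hours later, IRF was read from supernatant by QuantiLuc luminescence and NF-κB by QuantiBlue absorbance at 620 nm. Reporter activity is stated as fold change over agonist-alone wells. Wells with IncuCyte confluency under 70% of agonist controls in both mask sets were counted as cytotoxic.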
# RAW-Dual [2] = assay: IRF Lucia reporter activity, fold change vs agonist alone; higher = enhanced IRF activity; conditions: agonist: MPLA (TLR4) […]
# Procedure, shortened: as §1
# RAW-Dual [3] = assay: IRF Lucia reporter activity, fold change vs agonist alone; cytotoxicity flag (confluency mask): cytotoxic (confluency <70% of control); higher = enhanced IRF activity
# Procedure, shortened: as §1
# [4] = agonist: 3'3'-cGAMP (STING) 10 ug/mL
# [5] = library stock concentration (final ~1000-fold dilution): 10 mM, cytotoxicity flag (confluency mask): not cytotoxic
# [6] = library stock concentration (final ~1000-fold dilution): 10 mM, cytotoxicity flag (confluency mask): cytotoxic (confluency <70% of control)
structure (smiles),measurement,setting,value
CC1(C)CN(C(=O)c2ccc(-c3cccc4nc(NC(=O)C5CC5)nn34)cc2)C1 (library stock concentration (final ~1000-fold dilution): 10 mM),IRF Lucia reporter activity,RAW-Dual [1]; [4],0.308
same,IRF Lucia reporter activity,RAW-Dual [1]; agonist: LPS (TLR4) 0.1 ug/mL,0.577
CC1(C)CN(C(=O)c2ccc(-c3cccc4nc(NC(=O)C5CC5)nn34)cc2)C1,IRF Lucia reporter activity,RAW-Dual [2]; [5],0.713
CNCCC=C1c2ccccc2CCc2ccccc21.Cl,IRF Lucia reporter activity,RAW-Dual [2]; [6],1.38
CNCCC=C1c2ccccc2CCc2ccccc21.Cl (library stock concentration (final ~1000-fold dilution): 10 mM),IRF Lucia reporter activity,RAW-Dual [3]; [4],0.464
same,IRF Lucia reporter activity,RAW-Dual [3]; agonist: LPS (TLR4) 0.1 ug/mL,1.52
CN(C)c1ccc(O)c2c1CC1CC3C(N(C)C)C(O)=C(C(N)=O)C(=O)C3(O)C(O)=C1C2=O.Cl (configuration not stated),IRF Lucia reporter activity,"RAW-Dual [2]; library stock concentration (final ~1000-fold dilution): 2 mM water, cytotoxicity flag (confluency mask): not cytotoxic",1.28
CN(C)c1ccc(O)c2c1CC1CC3C(N(C)C)C(O)=C(C(N)=O)C(=O)C3(O)C(O)=C1C2=O.Cl (configuration not stated) (library stock concentration (final ~1000-fold dilution): 2 mM water),IRF Lucia reporter activity,RAW-Dual [1]; [4],1.09
same,IRF Lucia reporter activity,RAW-Dual [1]; agonist: LPS (TLR4) 0.1 ug/mL,0.851
Cc1sc2c(c1C)C(c1ccc(Cl)cc1)=N[C@@H](CC(=O)NCCCCCCCCNC(=O)COc1cccc3c1C(=O)N(C1CCC(=O)NC1=O)C3=O)c1nnc(C)n1-2 (some centres not stated) (library stock concentration (final ~1000-fold dilution): 10 mM),IRF Lucia reporter activity,RAW-Dual [3]; [4],0.189
same,IRF Lucia reporter activity,RAW-Dual [3]; agonist: LPS (TLR4) 0.1 ug/mL,0.244
CC(C)(O)c1ccccc1CCC(SCC1(CC(=O)O)CC1)c1cccc(/C=C/c2ccc3ccc(Cl)cc3n2)c1 (configuration not stated) (library stock concentration (final ~1000-fold dilution): 10 mM),IRF Lucia reporter activity,RAW-Dual [3]; [4],0.492
same,IRF Lucia reporter activity,RAW-Dual [3]; agonist: LPS (TLR4) 0.1 ug/mL,1.52
CC(C)(O)c1ccccc1CCC(SCC1(CC(=O)O)CC1)c1cccc(/C=C/c2ccc3ccc(Cl)cc3n2)c1 (configuration not stated),IRF Lucia reporter activity,RAW-Dual [2]; [6],0.73
Cc1cccc(/C=N/Nc2cc(N3CCOCC3)nc(OCCc3ccccn3)n2)c1,IRF Lucia reporter activity,RAW-Dual [2]; [5],3.08
CCOC(=O)CCNc1cc(N2CCc3ccccc3CC2)nc(-c2ccccn2)n1.Cl (library stock concentration (final ~1000-fold dilution): 10 mM),IRF Lucia reporter activity,RAW-Dual [1]; [4],1.03
same,IRF Lucia reporter activity,RAW-Dual [1]; agonist: LPS (TLR4) 0.1 ug/mL,1.04
CCOC(=O)CCNc1cc(N2CCc3ccccc3CC2)nc(-c2ccccn2)n1.Cl,IRF Lucia reporter activity,RAW-Dual [2]; [5],1
Cc1cccc(/C=N/Nc2cc(N3CCOCC3)nc(OCCc3ccccn3)n2)c1 (library stock concentration (final ~1000-fold dilution): 10 mM),IRF Lucia reporter activity,RAW-Dual [1]; [4],0.326
same,IRF Lucia reporter activity,RAW-Dual [1]; agonist: LPS (TLR4) 0.1 ug/mL,2.84
CCC(NC(=O)C(C)NC)C(=O)N1CC(O)CC1Cc1c(-c2[nH]c3cc(F)ccc3c2CC2CC(O)CN2C(=O)C(CC)NC(=O)C(C)NC)[nH]c2cc(F)ccc12 (configuration not stated),IRF Lucia reporter activity,RAW-Dual [2]; [5],0.519
CCC(NC(=O)C(C)NC)C(=O)N1CC(O)CC1Cc1c(-c2[nH]c3cc(F)ccc3c2CC2CC(O)CN2C(=O)C(CC)NC(=O)C(C)NC)[nH]c2cc(F)ccc12 (configuration not stated) (library stock concentration (final ~1000-fold dilution): 10 mM),IRF Lucia reporter activity,RAW-Dual [1]; [4],0.626
same,IRF Lucia reporter activity,RAW-Dual [1]; agonist: LPS (TLR4) 0.1 ug/mL,0.632
Cc1ccc(CN(CC(O)COc2cccc3[nH]ccc23)C(C)(C)C)cc1 (configuration not stated) (library stock concentration (final ~1000-fold dilution): 10 mM),IRF Lucia reporter activity,RAW-Dual [3]; [4],0.837
same,IRF Lucia reporter activity,RAW-Dual [3]; agonist: LPS (TLR4) 0.1 ug/mL,1.9
Cc1cc(C(C)Nc2ccccc2C(=O)O)c2nc(N3CCOCC3)cc(=O)n2c1 (configuration not stated) (library stock concentration (final ~1000-fold dilution): 10 mM),IRF Lucia reporter activity,RAW-Dual [1]; [4],1
same,IRF Lucia reporter activity,RAW-Dual [1]; agonist: LPS (TLR4) 0.1 ug/mL,1.04
Cc1cc(C(C)Nc2ccccc2C(=O)O)c2nc(N3CCOCC3)cc(=O)n2c1 (configuration not stated),IRF Lucia reporter activity,RAW-Dual [2]; [5],0.843
CC(O)CO.CCOc1ccc(Cc2cc(C3OC(CO)C(O)C(O)C3O)ccc2Cl)cc1.O (configuration not stated) (library stock concentration (final ~1000-fold dilution): 10 mM),IRF Lucia reporter activity,RAW-Dual [1]; [4],1.07
same,IRF Lucia reporter activity,RAW-Dual [1]; agonist: LPS (TLR4) 0.1 ug/mL,1.03
CC(O)CO.CCOc1ccc(Cc2cc(C3OC(CO)C(O)C(O)C3O)ccc2Cl)cc1.O (configuration not stated),IRF Lucia reporter activity,RAW-Dual [2]; [5],1.05
CC(Cn1cnc2c(N)ncnc21)OCP(=O)(O)O (configuration not stated),IRF Lucia reporter activity,RAW-Dual [2]; [5],1.05
CC(Cn1cnc2c(N)ncnc21)OCP(=O)(O)O (configuration not stated) (library stock concentration (final ~1000-fold dilution): 10 mM),IRF Lucia reporter activity,RAW-Dual [1]; [4],1
same,IRF Lucia reporter activity,RAW-Dual [1]; agonist: LPS (TLR4) 0.1 ug/mL,1
CC(C)(C)C(=O)OCOP(=O)(COCCn1cnc2c(N)ncnc21)OCOC(=O)C(C)(C)C,IRF Lucia reporter activity,RAW-Dual [2]; [5],2.95
CC(C)(C)C(=O)OCOP(=O)(COCCn1cnc2c(N)ncnc21)OCOC(=O)C(C)(C)C (library stock concentration (final ~1000-fold dilution): 10 mM),IRF Lucia reporter activity,RAW-Dual [1]; [4],2.04
same,IRF Lucia reporter activity,RAW-Dual [1]; agonist: LPS (TLR4) 0.1 ug/mL,2.36
Nc1ncnc2c1ncn2C(C=O)OC(C=O)CO (configuration not stated) (library stock concentration (final ~1000-fold dilution): 10 mM),IRF Lucia reporter activity,RAW-Dual [1]; [4],0.427
same,IRF Lucia reporter activity,RAW-Dual [1]; agonist: LPS (TLR4) 0.1 ug/mL,0.724
Cc1ccc(C2OC(CO)C(O)C(O)C2O)cc1Cc1ccc(-c2ccc(F)cc2)s1.Cc1ccc(C2OC(CO)C(O)C(O)C2O)cc1Cc1ccc(-c2ccc(F)cc2)s1.O (configuration not stated),IRF Lucia reporter activity,RAW-Dual [2]; [6],0.0328
Cc1ccc(C2OC(CO)C(O)C(O)C2O)cc1Cc1ccc(-c2ccc(F)cc2)s1.Cc1ccc(C2OC(CO)C(O)C(O)C2O)cc1Cc1ccc(-c2ccc(F)cc2)s1.O (configuration not stated) (library stock concentration (final ~1000-fold dilution): 10 mM),IRF Lucia reporter activity,RAW-Dual [3]; [4],0.0212
same,IRF Lucia reporter activity,RAW-Dual [3]; agonist: LPS (TLR4) 0.1 ug/mL,0.026
